Experimental data published in PubChem BioAssay (Tox21).
Records with an inconclusive call do not appear. Activity calls are given as the source filed them. Unless noted, calls follow the shape of the dose curve; as a rule, active = well fitted curve in the direction sought with a large enough effect in the repeat runs; inconclusive = weak or mixed curves; inactive = no such curve, though single readings can be large; an effect the other way counts as inactive or inconclusive.

Legend:
[1] = qHTS assay for small molecule agonists of the p53 signaling pathway (AID 651631; calls by dose curve; also: nearly all actives have a fitted effect of over 15% in size)
How it was run: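 HCT-116 cells carrying a beta-lactamase reporter under p53 response elements were dosed with compound for 16 h at 37 °C. LiveBLAzer B/G FRET substrate was then added for 2 h at room temperature, and fluorescence intensity was read to detect pathway agonism.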

[2] = qHTS assay for small molecules that induce genotoxicity in human embryonic kidney cells expressing luciferase-tagged ATAD5 (AID 651632); also: nearly all actives have a fitted effect of over 15% in size
How it was run: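 Concentration-response screen for ATAD5 upregulation in HEK293T luciferase reporter cells; 16 hr treatment at 37C, then luminescence after 30 min with Amplite at room temperature.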

[3] = qHTS assay for small molecule agonists of the p53 signaling pathway - cell viability (AID 651633; calls by dose curve;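 also: p53RE-bla HCT reporter cells with a stable beta-lactamase p53 reporter; series mostly up to about 83 µM; nearly all actives have a fitted effect of over 30% in size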)
How it was run: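 p53RE-bla cells, seeded at 4,000 per well and rested 5 h at 37 C/5% CO2, received compounds in DMSO for 16 h at 37 C. CellTiter-Glo was then added, and luminescence was read after 30 min at room temperature to gauge cytotoxicity.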

[4] = qHTS assay for small molecules that induce genotoxicity in human embryonic kidney cells expressing luciferase-tagged ATAD5 - cell viability (AID 651634; calls by dose curve; also: nearly all actives have a fitted effect of over 25% in size)
How it was run: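 15.5 hr compound or vehicle exposure of HEK293T cells expressing luciferase-tagged ATAD5 at 37C; live-cell protease activity is read by fluorescence after 30 min of CellTiter-Fluor.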

[5] = qHTS assay for small molecule disruptors of the mitochondrial membrane potential - cell viability (AID 720634; calls by dose curve;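 also: human HepG2 liver cancer cells; series mostly up to about 83 µM; nearly all actives have a fitted effect of over 20% in size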)
How it was run: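 In this qHTS format, HepG2 cells plated overnight were pinned with compound, incubated 1 hr, and assayed for ATP luminescence with CellTiter-Glo after m-MPI dye addition.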

[6] = qHTS assay to test for compound auto fluorescence at 590 nm (red) in HepG2 cells (AID 720674)
How it was run: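 Rose Bengal sodium served as the red fluorophore standard. HepG2 monolayers (overnight attachment, MEM with 10% FBS) were exposed to test compounds for 1 hr at 37 C and read at Ex 540/Em 590 nm.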

[7] = qHTS assay to test for compound auto fluorescence at 535 nm (green) in HepG2 cells (AID 720675)
[8] = qHTS assay to test for compound auto fluorescence at 460 nm (blue) in HEK293 cells (AID 720678)
How it was run: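 HEK293 cells (2,000 per well, medium with 10% dialyzed FBS) attached for 4-5 hr at 37C, then received compound and stood overnight at 37C, 5% CO2. Blue fluorescence was read at Ex/Em 405/460 nm and expressed relative to triamterene.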

[9] = qHTS assay to test for compound auto fluorescence at 590 nm (red) in HEK293 cells (AID 720679)
How it was run: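 HEK293 cells (2,000/well, medium with 10% dialyzed FBS) attached for 4-5 hr at 37C, received 23 nL compound and were incubated overnight at 37C, 5% CO2. Red fluorescence was then read at 540/590nm Ex/Em, referenced to Rose Bengal sodium.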

[10] = qHTS assay to test for compound auto fluorescence at 535 nm (green) in HEK293 cells (AID 720680)
[11] = qHTS assay to test for compound auto fluorescence at 460 nm (blue) in HEK293 cell free culture (AID 720681)
How it was run: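 Test compounds were pinned into cell-free culture medium (DMEM with 10% FBS) and fluorescence was read directly at Ex/Em 405/460 nm. Signals were expressed as fluorescence equivalents of triamterene, with DMSO vehicle as control.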

[12] = qHTS assay to test for compound auto fluorescence at 535 nm (green) in HEK293 cell free culture (AID 720682)
How it was run: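 Green-label autofluorescence (485 nm excitation, 535 nm emission) measured on compound added to cell-free culture medium (DMEM, 10% FBS). Output is expressed relative to fluorescein.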

[13] = qHTS assay to test for compound auto fluorescence at 590 nm (red) in HEK293 cell free culture (AID 720683)
How it was run: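 Tox21 10K library compounds were pinned into cell-free DMEM with 10% FBS and fluorescence was read at excitation 540 nm. Activity is expressed as Rose Bengal sodium equivalency.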

[14] = qHTS assay to test for compound auto fluorescence at 590 nm (red) in HepG2 cell free culture (AID 720684)
How it was run: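 Readout: intrinsic compound fluorescence at 590 nm emission after 540 nm excitation, scaled to Rose Bengal sodium. Matrix was cell-free MEM with 10% FBS; DMSO vehicle wells served as control.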

[15] = qHTS assay to test for compound auto fluorescence at 460 nm (blue) in HepG2 cell free culture (AID 720685)
How it was run: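 Cell-free plates of MEM plus 10% FBS received 23 nL compound or DMSO vehicle; blue-channel (405/460 nm) intensity scored against triamterene as reference fluorophore.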

[16] = qHTS assay to test for compound auto fluorescence at 535 nm (green) in HepG2 cell free culture (AID 720686)
[17] = qHTS assay to test for compound auto fluorescence at 460 nm (blue) in HepG2 cells (AID 720687)
How it was run: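 Cells (2,000/well in MEM with 10% FBS) attached overnight at 37 C, then were exposed to compound or DMSO for 1 hr at 37 C, 5% CO2. Fluorescence read at Ex/Em 405/460 nm, expressed as triamterene-equivalent signal.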

[18] = target: Glucocorticoid receptor (Homo sapiens) (UniProt P04150); experiment: qHTS assay to identify small molecule agonists of the glucocorticoid receptor (GR) signaling pathway (AID 720691; active = well fitted activation curve with a large enough effect in the signal ratio in the repeat runs, not every such curve was filed as active; the % refers to the signal ratio)
How it was run: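 Measures GR pathway activation through a GRE-beta-lactamase reporter stably integrated in HeLa cells, with 18 h compound treatment at 37 C and fluorescence detection using a FRET substrate.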

[19] = target: Glucocorticoid receptor (Homo sapiens) (UniProt P04150); experiment: qHTS assay to identify small molecule antagonists of the glucocorticoid receptor (GR) signaling pathway (AID 720692; active = well fitted inhibition curve with a large enough effect in the signal ratio in the repeat runs, not every such curve was filed as active; the % refers to the signal ratio)
How it was run: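 Tox21 10K library screened in concentration-response for blockade of dexamethasone (5 nM final)-induced GRE-bla reporter activity in HeLa cells; 18 h treatment, fluorescence read.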

[20] = qHTS assay for small molecule disruptors of the mitochondrial membrane potential (AID 720635)
How it was run: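 HepG2 cells (2,000/well) attached overnight at 37C, then took compound for 1 hr at 37C, 5% CO2. Mito-MPS dye was added for 30 min; fluorescence was read at 490/535 nm (monomers) and 540/590 nm (aggregates).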

Measured: Potency

Glucocorticoid receptor (Homo sapiens), sequence (P04150 whole entry, looked up): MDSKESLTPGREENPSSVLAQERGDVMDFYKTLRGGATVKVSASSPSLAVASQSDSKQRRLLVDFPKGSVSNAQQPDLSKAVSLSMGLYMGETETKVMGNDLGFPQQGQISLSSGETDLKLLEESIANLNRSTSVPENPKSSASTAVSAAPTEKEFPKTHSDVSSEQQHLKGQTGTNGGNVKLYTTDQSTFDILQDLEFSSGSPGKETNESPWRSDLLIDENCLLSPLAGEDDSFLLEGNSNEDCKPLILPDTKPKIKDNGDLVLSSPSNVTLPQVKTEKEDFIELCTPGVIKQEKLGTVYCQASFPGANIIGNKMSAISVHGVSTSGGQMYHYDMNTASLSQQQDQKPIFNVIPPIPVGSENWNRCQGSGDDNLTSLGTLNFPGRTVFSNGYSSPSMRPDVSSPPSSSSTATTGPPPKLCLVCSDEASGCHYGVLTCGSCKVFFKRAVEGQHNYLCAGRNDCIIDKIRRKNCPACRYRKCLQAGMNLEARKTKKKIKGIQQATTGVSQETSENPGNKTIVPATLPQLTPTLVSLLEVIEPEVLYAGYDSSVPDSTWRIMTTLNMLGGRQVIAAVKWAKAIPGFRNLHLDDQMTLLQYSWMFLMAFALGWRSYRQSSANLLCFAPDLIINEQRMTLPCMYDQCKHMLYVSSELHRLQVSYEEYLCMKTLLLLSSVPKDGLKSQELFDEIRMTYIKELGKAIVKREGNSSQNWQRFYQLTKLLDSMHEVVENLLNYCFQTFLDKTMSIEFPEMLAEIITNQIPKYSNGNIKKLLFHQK

O=C(Cl)c1cc(Cl)cc(Cl)c1
inactive: [1] | [2] | [3] | [4] | [5] | [6] | [7] | [8] | [9] | [10] | [11] | [12] | [13] | [14] | [15] | [16] | [17] | [18] | [19]

CC(C)=CCC/C(C)=C/C=N/O
inactive: [1] | [2] | [3] | [4] | [5] | [6] | [7] | [8] | [9] | [10] | [11] | [12] | [13] | [14] | [15] | [16] | [17] | [18]

O=C(O)c1c2ccccc2cc2ccccc12
inactive: [1] | [2] | [3] | [4] | [5] | [20] | [6] | [7] | [8] | [9] | [11] | [12] | [13] | [15] | [16] | [17]

O=C(O)c1ccncc1
inactive: [1] | [2] | [3] | [4] | [5] | [6] | [7] | [8] | [9] | [10] | [11] | [12] | [13] | [14] | [15] | [16] | [17] | [18]

C(/C=C/C=C/Nc1ccccc1)=Nc1ccccc1
inactive: [1] | [2] | [3] | [4] | [5] | [20] | [6] | [7] | [8] | [9] | [10] | [11] | [12] | [13] | [14] | [15] | [16] | [17]

O=C(O)c1cc(C(=O)O)cc([N+](=O)[O-])c1
inactive: [1] | [2] | [3] | [4] | [5] | [20] | [6] | [7] | [8] | [9] | [11] | [12] | [13] | [14] | [15] | [16] | [17] | [18] | [19]

CCCCCC1CCC(=O)O1 (stereo not given)
inactive: [1] | [2] | [3] | [4] | [5] | [20] | [6] | [7] | [8] | [9] | [11] | [12] | [14] | [15] | [16] | [17] | [18] | [19]

CCOc1ccccc1O
inactive: [1] | [2] | [3] | [4] | [5] | [20] | [6] | [7] | [8] | [9] | [10] | [11] | [14] | [15] | [16] | [17]

Oc1ccc(CCNCCCCCCNCCc2ccccc2)cc1O
inactive: [1] | [2] | [3] | [4] | [5] | [6] | [7] | [8] | [9] | [10] | [11] | [12] | [15] | [16] | [17]

Sc1nc(S)nc(S)n1
inactive: [1] | [2] | [3] | [4] | [5] | [7] | [8] | [9] | [10] | [11] | [12] | [13] | [14] | [15] | [16] | [17]

Cc1nc(C)c(C)nc1C
inactive: [1] | [2] | [3] | [4] | [5] | [7] | [8] | [9] | [10] | [11] | [12] | [13] | [14] | [15] | [16] | [17] | [18] | [19]

Cc1cc(N)n(-c2ccccc2)n1
inactive: [1] | [2] | [3] | [4] | [5] | [6] | [7] | [8] | [9] | [10] | [11] | [13] | [15] | [16] | [17]

CS(C)=O
inactive: [1] | [2] | [3] | [4] | [5] | [7] | [8] | [9] | [11] | [13] | [14] | [15] | [16] | [17] | [18]

Cc1c(Cl)cccc1[N+](=O)[O-]
inactive: [1] | [2] | [3] | [4] | [5] | [7] | [8] | [9] | [10] | [11] | [12] | [13] | [14] | [15] | [16] | [17] | [18]

NCCOCCOCCN
inactive: [1] | [2] | [3] | [4] | [5] | [7] | [8] | [9] | [10] | [11] | [12] | [13] | [15] | [16] | [17] | [18]

CCC(C)CCCC(C)(C)O (stereo not given)
inactive: [1] | [2] | [3] | [4] | [5] | [7] | [8] | [9] | [10] | [11] | [14] | [15] | [16] | [17] | [18] | [19]
